Assay in all cases: NCI-60 one-dose screen, 48 h (100 = growth as untreated, 0 = no growth, -100 = all killed)
For one assay, the system named is SK-MEL-2 melanoma. Particulars: 10 µM.
The next assay relates to EKVX NSCLC. The conditions noted are these: 10 µM.
The test system of the next assay is SN12C renal. Particulars: 10 µM.
In a further assay the test system is UO-31 renal. Particulars: 10 µM.
The subject of a further assay is TK-10 renal. The conditions noted are these: 10 µM unless noted.
In another assay the test system is ACHN renal. Particulars: 10 µM.
For the next assay, the system named is CAKI-1 renal. The conditions noted are these: 10 µM.
A further assay deals with A498 renal. Particulars: 10 µM.
The test system of a further assay is MOLT-4 leukemia. Particulars: 10 µM.
Another assay deals with SR leukemia. The conditions noted are these: 10 µM.
For another assay, the system named is RPMI-8226 leukemia. The conditions noted are these: 10 µM.
The subject of the next assay is OVCAR-8 ovarian. Particulars: 10 µM.
For another assay, the system named is OVCAR-5 ovarian. The conditions noted are these: 10 µM.
For another assay, the system named is OVCAR-4 ovarian. Particulars: 10 µM.
For the next assay, the system named is SK-OV-3 ovarian. The conditions noted are these: 10 µM.
The test system of a further assay is IGROV1 ovarian. The conditions noted are these: 10 µM.
Another assay relates to OVCAR-3 ovarian. The conditions noted are these: 10 µM.
The test system of a further assay is HS 578T breast. The conditions noted are these: 10 µM.
A further assay deals with NCI/ADR-RES ovarian. Particulars: 10 µM.
The test system of another assay is CCRF-CEM leukemia. The conditions noted are these: 10 µM.

This is an account of results in PubChem BioAssay (NCI).

SMILES strings stand for the structures. Compounds without any hit were thinned out: in the full panel of roughly 83,000, 20% have a hit.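 Each cell line was grown in a 96-well plate and treated with one concentration of compound for 48 hours. Values below 10 were considered active.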 A number with no mark means an inactive call. Activity calls are given as the source filed them.

`O=[N+]([O-])c1ccccc1N=Nc1ccc(O)cc1O`: the growth was 134% in the assay with SK-MEL-2 melanoma; 116% with EKVX NSCLC; 107% in the assay on SN12C renal; 66.3% with UO-31 renal; 140% with TK-10 renal; 109% with ACHN renal. For the same molecule, the growth with CAKI-1 renal was 95.1%; in the assay on A498 renal, 139%; in the assay on MOLT-4 leukemia it was 101%; in the assay on SR leukemia, 93%; in the assay with RPMI-8226 leukemia, 109%; in the assay on OVCAR-8 ovarian it was 104%. Besides, the growth with OVCAR-5 ovarian was 126%; in the assay with OVCAR-4 ovarian, 99.5%; with SK-OV-3 ovarian it was 101%; in the assay with IGROV1 ovarian, 92.9%; with OVCAR-3 ovarian, 122%; with HS 578T breast it was 131%. Moreover, in the assay with NCI/ADR-RES ovarian, the growth was 118%.
Take `Cc1cc(C)c(N)c(S(=O)(=O)O)c1`: the growth in the assay with SK-MEL-2 melanoma is 93.6%; with EKVX NSCLC it was 101%; in the assay on SN12C renal it was 97.7%; with UO-31 renal it was 76.2%; with TK-10 renal, 105%; in the assay with ACHN renal it was 96.6%. Besides, the growth is 91.3% in the assay with CAKI-1 renal; 86% with CCRF-CEM leukemia; 113% in the assay on MOLT-4 leukemia; 81.4% in the assay with SR leukemia; 92.4% with RPMI-8226 leukemia; 104% with OVCAR-8 ovarian. Also, the growth was 98.9% in the assay on OVCAR-4 ovarian, 94.6% with SK-OV-3 ovarian, 108% in the assay on IGROV1 ovarian and 113% with OVCAR-3 ovarian.
As to `O=C(NC1CCCCC1)OCc1c(COC(=O)NC2CCCCC2)c(-c2ccc(Cl)c(Cl)c2)n2c1CCC2`, the growth in the assay with SK-MEL-2 melanoma was -9.91% (active); in the assay on EKVX NSCLC it was 60.5%; with SN12C renal it was 22.3%; in the assay with UO-31 renal it was -13.6% (active); in the assay on TK-10 renal it was 35.2%; in the assay with ACHN renal, 5.4% (active). Besides, the growth was 8.84% (active) with CAKI-1 renal; -67.7% (active) with A498 renal; 32.9% in the assay on CCRF-CEM leukemia; 35% in the assay with OVCAR-8 ovarian; 19% with OVCAR-5 ovarian; 11.5% in the assay on OVCAR-4 ovarian. In addition, the growth in the assay with SK-OV-3 ovarian is 12.4%; in the assay on IGROV1 ovarian it was -42.4% (active); with OVCAR-3 ovarian, 31.2%; in the assay with HS 578T breast it was 39.7%; in the assay on NCI/ADR-RES ovarian, 25.2%.
As for `COc1cc(C(N)=O)cc(OC)c1OC`, the growth is 114% in the assay on SK-MEL-2 melanoma; 102% with EKVX NSCLC; 96.1% in the assay on SN12C renal; 82.5% with UO-31 renal; 111% with TK-10 renal; 105% in the assay with ACHN renal. Besides, the growth in the assay on CAKI-1 renal was 91%; in the assay on CCRF-CEM leukemia it was 103%; in the assay on MOLT-4 leukemia, 84.5%; in the assay on SR leukemia it was 93.3%; in the assay on RPMI-8226 leukemia, 106%; with OVCAR-8 ovarian, 98.1%. The growth in the assay with OVCAR-5 ovarian is 98.1%; with OVCAR-4 ovarian, 110%; with SK-OV-3 ovarian it was 111%; in the assay on IGROV1 ovarian, 108%; in the assay on OVCAR-3 ovarian, 117%; in the assay with HS 578T breast, 106%. In the assay with NCI/ADR-RES ovarian, the growth is 101%.
For the molecule `CC(=O)Nc1ccc(NC(C)=O)c2c1C(=O)c1ccccc1C2=O`, the growth with SK-MEL-2 melanoma is 103%; with EKVX NSCLC it was 73.5%; in the assay with SN12C renal it was 86.9%; with UO-31 renal it was 59.5%; in the assay on TK-10 renal, 92.6%; in the assay on ACHN renal, 78.8%. The growth in the assay on CAKI-1 renal was 68.6%; in the assay with A498 renal, 91.1%; in the assay on MOLT-4 leukemia it was 105%; in the assay on SR leukemia, 78.9%; with OVCAR-8 ovarian, 92.8%; in the assay on OVCAR-5 ovarian it was 88.4%. Further, the growth with SK-OV-3 ovarian is 88.5%; with IGROV1 ovarian, 67%; in the assay with OVCAR-3 ovarian, 104%; in the assay with HS 578T breast it was 102%; in the assay on NCI/ADR-RES ovarian, 95.4%.
For `O=C1C[C@H](c2ccccc2)[C@H](c2ccccc2)C1`, the growth with SK-MEL-2 melanoma is 93%; in the assay with EKVX NSCLC, 106%; in the assay on SN12C renal, 98.7%; in the assay on UO-31 renal, 81.9%; in the assay on TK-10 renal it was 94.2%; in the assay with ACHN renal, 102%. Also, the growth with CAKI-1 renal was 89.7%; in the assay with CCRF-CEM leukemia, 95.1%; in the assay with MOLT-4 leukemia it was 94.9%; with SR leukemia, 99.2%; with RPMI-8226 leukemia, 83.2%; with OVCAR-8 ovarian, 109%. The growth in the assay with OVCAR-5 ovarian is 95.8%; in the assay on OVCAR-4 ovarian, 105%; in the assay on SK-OV-3 ovarian, 102%; in the assay on IGROV1 ovarian it was 112%; in the assay with OVCAR-3 ovarian, 118%; in the assay on HS 578T breast, 112%. In addition, in the assay on NCI/ADR-RES ovarian, the growth was 106%.
Turning to `CC(=O)c1c[nH]c2ccccc12`, the growth is 161% with SK-MEL-2 melanoma; 99.2% in the assay on EKVX NSCLC; 99.2% in the assay on SN12C renal; 74.7% in the assay on UO-31 renal; 108% with TK-10 renal; 107% in the assay on ACHN renal. Further, the growth in the assay with CAKI-1 renal was 80.1%; in the assay with A498 renal, 103%; in the assay on CCRF-CEM leukemia, 102%; in the assay on SR leukemia it was 91.4%; with OVCAR-8 ovarian, 98.6%; with OVCAR-5 ovarian, 111%. Also, the growth in the assay on OVCAR-4 ovarian is 99.8%; with SK-OV-3 ovarian, 108%; in the assay on IGROV1 ovarian, 101%; in the assay with OVCAR-3 ovarian, 120%; in the assay with HS 578T breast, 104%; with NCI/ADR-RES ovarian it was 107%.
Turning to `Cc1nc2ccccc2c2nnc(SCC(=O)N(Cc3ccccc3)c3ccccc3)n12`, the growth is 51.2% with SK-MEL-2 melanoma; 76.6% in the assay on EKVX NSCLC; 100% in the assay on SN12C renal; 89% in the assay with UO-31 renal; 189% in the assay on TK-10 renal; 92.8% with ACHN renal. The growth in the assay on A498 renal was -16.6% (active); in the assay with CCRF-CEM leukemia, 85.4%; in the assay on MOLT-4 leukemia, 93.1%; with SR leukemia, 67.6%; with RPMI-8226 leukemia, 78.8%; in the assay with OVCAR-8 ovarian, 100%. Moreover, the growth was 95% in the assay with OVCAR-5 ovarian; 91.7% in the assay on OVCAR-4 ovarian; 93.8% in the assay on SK-OV-3 ovarian; 71.6% with IGROV1 ovarian; 93.4% in the assay with OVCAR-3 ovarian; 93.9% with HS 578T breast. Moreover, the growth in the assay on NCI/ADR-RES ovarian is 96.1%.
Consider `C#CCSc1nnnn1-c1ccc(Br)c(C)c1`, for which the growth in the assay with SK-MEL-2 melanoma was 86.9%; in the assay with EKVX NSCLC it was 35.7%; in the assay on SN12C renal, 71.8%; in the assay on UO-31 renal it was -93.1% (active); with TK-10 renal it was 111%; in the assay with ACHN renal, 92.5%. Moreover, the growth with A498 renal was 124%; with CCRF-CEM leukemia, 87.5%; with MOLT-4 leukemia it was 88.4%; in the assay with SR leukemia, 74.4%; with RPMI-8226 leukemia, 62.1%; in the assay with OVCAR-8 ovarian it was 82.5%. Also, the growth in the assay on OVCAR-5 ovarian was 90%; in the assay with OVCAR-4 ovarian it was 80.8%; in the assay with SK-OV-3 ovarian, 105%; with IGROV1 ovarian it was -28.7% (active); in the assay on OVCAR-3 ovarian, 106%; in the assay on HS 578T breast it was 78.2%. Further, the growth in the assay with NCI/ADR-RES ovarian was 84.6%.
